These compounds were tested against Solute carrier family 2, facilitated glucose transporter member 1 (Homo sapiens) (UniProt P11166) (assay: ST_JUDE_LEISH: Cytotoxicity at 2uM final concentration against transgenic Leishmania Mexicana promastigotes LmGLUT1 that are glucose transport deficient and complemented with the human glucose transporter GLUT1. Activity is measured by DNA content using SYBR green in vitro).
Assay type: functional

Solute carrier family 2, facilitated glucose transporter member 1 (Homo sapiens), sequence (P11166 whole entry): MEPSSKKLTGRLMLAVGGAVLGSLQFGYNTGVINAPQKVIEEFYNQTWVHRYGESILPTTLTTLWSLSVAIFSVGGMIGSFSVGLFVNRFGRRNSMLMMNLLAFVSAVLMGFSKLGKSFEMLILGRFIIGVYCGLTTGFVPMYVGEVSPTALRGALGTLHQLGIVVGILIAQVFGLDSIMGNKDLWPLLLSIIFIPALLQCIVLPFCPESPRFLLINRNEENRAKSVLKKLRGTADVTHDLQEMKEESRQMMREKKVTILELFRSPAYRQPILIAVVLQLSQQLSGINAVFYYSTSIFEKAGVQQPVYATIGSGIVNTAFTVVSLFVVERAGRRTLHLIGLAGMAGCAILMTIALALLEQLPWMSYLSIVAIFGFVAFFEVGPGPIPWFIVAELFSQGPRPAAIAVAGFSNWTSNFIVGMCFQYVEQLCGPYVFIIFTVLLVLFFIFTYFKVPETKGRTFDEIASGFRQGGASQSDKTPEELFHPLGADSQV

SMILES	inhibition [%]
CN1CCN(c2ccnc3ccc(NC(=O)Cc4cccc(Cl)c4Cl)cc23)CC1	1.15
Nc1cc(C(F)(F)F)ccc1Cl	-1.56
N#Cc1ccc(-c2ccc(C(=O)NCCCCN3CC=C(c4ccc5c(c4OCC4CC4)CCCC5)CC3)cc2)cc1	0.36
CC(C)(C)c1nn(-c2ccccc2)c2[nH]c(=O)c(CNCCc3ccccc3)cc12	0.22
COC(=O)c1cc(C(=O)CN(Cc2ccccc2)C(C)C)ccc1O	4.78
COc1cc2nc(NCC3CCN(C(=O)c4ccc(-c5ccc(C(=O)N(C)C)cc5C)cc4)CC3)nc(N)c2cc1OC	10.9
c1ccc(COc2ccc(Nc3ncnc4cnc(-c5ccc(CNc6cccnc6)o5)cc34)cc2)cc1	3.94
Cc1ccc2[nH]c(C)cc(=NN=CC=Cc3ccccc3)c2c1	-0.92
CCc1cc2c(cc1CC)CC(NC[C@@H](O)c1ccc(O)c3[nH]c(=O)ccc13)C2	1.34
COc1ccc(S(=O)(=O)N(CC(=O)NN=C(C)c2cccs2)c2cc(C)cc(C)c2)cc1OC	0.78
Cc1nc(N)nc(N)c1CCCOc1ccc(Br)cc1	6.19
CCC(C)c1ccc(O)c(NC(=O)c2cncc(Br)c2)c1 (stereo not given)	-0.89
COc1ccc2nc(-c3cccc(C)n3)nc(Nc3ccncc3)c2c1	11.6
CC(C)(C)c1ccc(CN2CCC(CNC(=O)c3cc(-c4ccccc4)nc4ccccc34)CC2)cc1	-2.07
CCOc1cc(C(=O)NCc2cccc(C(F)(F)F)c2)ccc1-c1nc2cc(Cl)ccc2[nH]1	2.15
Cn1c(-c2ccccc2)cc2c3c(=O)cc(C(F)(F)F)[nH]c3ccc21	13.8
CCc1c(CCNC/C=C/C=C/CNCCc2ccc(OC)c(OC)c2CC)ccc(OC)c1OC	3.5
O=C(c1cccc(-c2cccc(-c3nc4ccccc4[nH]3)c2)c1)N1CCCCC1CN1CCC(O)C1 (stereo not given)	0.33
O=C(Nc1ccc(-c2ccccc2)s1)N[C@H]1CCN(Cc2ccc(OCCCN3CCCCC3)cc2)C1	0.93
CN1CCCN(Cc2ccc(-c3cccc(NC(=O)c4cccc(F)c4)c3)cc2)CC1	12.9
CN(C)C(=O)CC(=O)NCc1c(Cl)cccc1Cl	0.42
O=C(NCc1cccc2ccccc12)c1ccc(CNC2CCN(Cc3ccccc3)CC2)cc1	1.65
O=C(NCCCCCN1CCC(c2c[nH]c3ccccc23)CC1)c1ccc(-c2ccccc2)nc1	2.41
CCOc1cc(CNCCCCCCNCc2cc(OCC)c(OCC)c3ccccc23)c2ccccc2c1OCC	58.6
N#CCOc1c(C2CCN(CCCCNC(=O)c3ccc(-c4ccc(C(F)(F)F)cc4)cc3)CC2)ccc2c1CCCC2	4.16

What follows are compounds tested against Hexose transporter 1 (Plasmodium falciparum) (UniProt O97467) (assay: ST_JUDE_LEISH: Cytotoxicity at 2uM final concentration against transgenic Leishmania Mexicana promastigotes LmPfHT that are glucose transport deficient and complemented with the Plasmodium falciparum hexose transporter. Activity is measured by DNA content using SYBR green in vitro).
Assay type: functional

SMILES	inhibition [%]
N=C(N)CCN(Cc1ccc(Cl)cc1)c1ccc(Cl)cc1	0.7
CCOC(=O)c1cccc(NC(=N)Nc2nc(C)cc(NCCc3ccccc3)n2)c1	7.16
Nc1nc(N)c2cc(Cc3ccccc3Cl)cnc2n1	2.28
CN1CCN(S(=O)(=O)c2ccc3nccc(Nc4ccc(Oc5ccccc5)cc4)c3c2)CC1	-1.4
COc1ccc(CC2(c3ccc(F)cc3)N=C(N)N(CCCc3ccccc3)C2=O)cc1 (stereo not given)	5.5
CC(=O)N(Cc1nc(-c2cc(C(F)(F)F)cc(C(F)(F)F)c2)cs1)c1c(C)cccc1C	4.86
COc1ccc(NC(=O)c2ccc3[nH]c(-c4ccc(Cl)cc4)cc3c2)cc1OCCN(C)C	1.88
Cc1ccc(NC(=O)Nc2ccc(Br)cc2)cc1OCCN(C)C	3.65
O=C(/C=C/c1ccc(Cl)c(Cl)c1)NCCCCCN1CCC(CCNC(=O)Cc2ccc(Cl)cc2)CC1	0.82
Cc1cc(N[C@@H](CC(C)C)C(=O)NCc2cccc(F)c2)nc(Nc2ccccc2)n1	2.87
COc1c(C2CCN(CCCCNC(=O)c3ccc(-c4ccc(Cl)cc4)cn3)CC2)ccc2c1CCCC2	-0.19
CCCc1cc(=O)oc2cc(OC)c(C(=O)CC(C)C)c(OC)c12	3.76
CCCc1cc(Cc2cnc(N)nc2N)ccc1OCCCCCC(=O)O	2.24
Fc1ccc2[nH]c(-c3ccc(-c4cccc(CN5CCC(CCN6CCCCC6)CC5)c4)cc3)nc2c1	1.77
CC(C)Cn1cc(C2CCN(CCN3CCC(CNC(=O)c4ccc(NC(=O)c5cc(Cl)cc(Cl)c5)cc4)CC3)CC2)c2ccccc21	4.22
CN1CCN(c2ccnc3ccc(NC(=O)Cc4cccc(Cl)c4Cl)cc23)CC1	-1.14
Nc1cc(C(F)(F)F)ccc1Cl	-2.13
N#Cc1ccc(-c2ccc(C(=O)NCCCCN3CC=C(c4ccc5c(c4OCC4CC4)CCCC5)CC3)cc2)cc1	1.41
CC(C)(C)c1nn(-c2ccccc2)c2[nH]c(=O)c(CNCCc3ccccc3)cc12	-1.47
COC(=O)c1cc(C(=O)CN(Cc2ccccc2)C(C)C)ccc1O	5.9

SMILES	inhibition [%]
COc1cc2nc(NCC3CCN(C(=O)c4ccc(-c5ccc(C(=O)N(C)C)cc5C)cc4)CC3)nc(N)c2cc1OC	9.71
c1ccc(COc2ccc(Nc3ncnc4cnc(-c5ccc(CNc6cccnc6)o5)cc34)cc2)cc1	3.46
Cc1ccc2[nH]c(C)cc(=NN=CC=Cc3ccccc3)c2c1	1.15
CCc1cc2c(cc1CC)CC(NC[C@@H](O)c1ccc(O)c3[nH]c(=O)ccc13)C2	1.76
COc1ccc(S(=O)(=O)N(CC(=O)NN=C(C)c2cccs2)c2cc(C)cc(C)c2)cc1OC	2.03
Cc1nc(N)nc(N)c1CCCOc1ccc(Br)cc1	4.15
CCC(C)c1ccc(O)c(NC(=O)c2cncc(Br)c2)c1 (stereo not given)	0.04
COc1ccc2nc(-c3cccc(C)n3)nc(Nc3ccncc3)c2c1	1.8
CC(C)(C)c1ccc(CN2CCC(CNC(=O)c3cc(-c4ccccc4)nc4ccccc34)CC2)cc1	0.33
CCOc1cc(C(=O)NCc2cccc(C(F)(F)F)c2)ccc1-c1nc2cc(Cl)ccc2[nH]1	2.24
Cn1c(-c2ccccc2)cc2c3c(=O)cc(C(F)(F)F)[nH]c3ccc21	13.1
CCc1c(CCNC/C=C/C=C/CNCCc2ccc(OC)c(OC)c2CC)ccc(OC)c1OC	0.39
O=C(c1cccc(-c2cccc(-c3nc4ccccc4[nH]3)c2)c1)N1CCCCC1CN1CCC(O)C1 (stereo not given)	0.78
O=C(Nc1ccc(-c2ccccc2)s1)N[C@H]1CCN(Cc2ccc(OCCCN3CCCCC3)cc2)C1	1.34
CN1CCCN(Cc2ccc(-c3cccc(NC(=O)c4cccc(F)c4)c3)cc2)CC1	9.38
CN(C)C(=O)CC(=O)NCc1c(Cl)cccc1Cl	4.4
O=C(NCc1cccc2ccccc12)c1ccc(CNC2CCN(Cc3ccccc3)CC2)cc1	2.12
O=C(NCCCCCN1CCC(c2c[nH]c3ccccc23)CC1)c1ccc(-c2ccccc2)nc1	2.42
CCOc1cc(CNCCCCCCNCc2cc(OCC)c(OCC)c3ccccc23)c2ccccc2c1OCC	12.1
N#CCOc1c(C2CCN(CCCCNC(=O)c3ccc(-c4ccc(C(F)(F)F)cc4)cc3)CC2)ccc2c1CCCC2	3.28
